Most compounds without a hit are left out; they make up all but 1.3% or so of the library.
UBC13 polyUb = UBC13 polyubiquitin chain formation inhibitors, primary screen, biochemical, TR-FRET, uHTS. Ubiquitin-conjugating enzyme E2 N (Homo sapiens), P61088. inhibition, % at 20 µM. 0.47% of 330,000 active. AID 485273, 2010; in the data active means inhibition above about 45%, passing the limit was not always enough
RAD52 anneal inh = RAD52 DNA annealing inhibitors, primary screen, biochemical, FRET, single point, set 2; inhibition, % at 18.7 µM; recombinant RAD52 DNA annealing, FRET fluorescence; 0.46% of 360,000 active; AID 651710, 2012; DNA repair protein RAD52 homolog (Homo sapiens), P43351;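 active means every replicate showing at least 50% inhibition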
RAD54 branch = inhibitors of human RAD54 branch migration, primary screen, biochemical, fluorescence, single point. inhibition, % at 10.4 µM. RAD54 Holliday junction branch migration, FAM/BHQ fluorescence. 0.14% of 360,000 active. DNA repair and recombination protein RAD54-like (Homo sapiens), Q92698;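 active means mean normalized replicate activity at least 40 and at least half of replicates scoring 40 or more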;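 further: inhibitors cause a drop in the FAM fluorescence signal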
Target sequence (Q92698 whole entry, looked up): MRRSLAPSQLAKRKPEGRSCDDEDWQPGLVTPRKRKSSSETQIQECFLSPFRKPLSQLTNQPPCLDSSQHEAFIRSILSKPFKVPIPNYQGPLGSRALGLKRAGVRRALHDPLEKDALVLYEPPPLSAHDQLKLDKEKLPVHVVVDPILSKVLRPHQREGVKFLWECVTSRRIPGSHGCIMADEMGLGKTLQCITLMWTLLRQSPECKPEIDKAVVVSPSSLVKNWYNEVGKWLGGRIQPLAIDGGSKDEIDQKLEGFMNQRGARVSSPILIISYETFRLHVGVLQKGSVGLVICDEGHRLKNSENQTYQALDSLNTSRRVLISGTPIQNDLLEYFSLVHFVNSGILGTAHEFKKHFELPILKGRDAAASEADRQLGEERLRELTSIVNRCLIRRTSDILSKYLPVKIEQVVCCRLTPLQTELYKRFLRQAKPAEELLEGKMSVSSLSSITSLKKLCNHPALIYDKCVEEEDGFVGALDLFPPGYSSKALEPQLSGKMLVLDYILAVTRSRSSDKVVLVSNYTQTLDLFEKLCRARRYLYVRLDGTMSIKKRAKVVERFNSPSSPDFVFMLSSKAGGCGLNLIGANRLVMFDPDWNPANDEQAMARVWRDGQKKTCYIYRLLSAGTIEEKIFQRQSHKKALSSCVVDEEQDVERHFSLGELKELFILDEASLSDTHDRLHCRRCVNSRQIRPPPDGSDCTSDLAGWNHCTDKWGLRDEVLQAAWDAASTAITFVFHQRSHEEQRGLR
DNA FID counter = compounds displacing fluorescent DNA intercalator, primary screen, artefact control for HCV NS3 helicase inhibitor project, biochemical, FID fluorescence; 0.17% of 290,000 active; inhibition, % at 7.9 µM; DNA fluorescent intercalator displacement; in the data active means inhibition above about 37%;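 further: higher means more ethidium bromide displaced from hairpin DNA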
PREPL inhibitor = PREPL enzyme inhibitors, primary screen, biochemical, fluorescence polarization; recombinant PREPL, fluorescence polarization activity-based probe; inhibition, % at 5.96 µM; AID 2751, 2010; 0.68% of 320,000 active; in the data active means inhibition above about 43%
beta cell repl = inducers of MIN6 beta-cell proliferation, primary screen, ATP luminescence, uHTS. MIN6 cells proliferation, ATPlite luminescence, 48 h; cells starved in 0.2% serum; 100% = growth in 10% serum. proliferation, % at 10 µM. 0.29% of 330,000 active. AID 2380, 2010;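 active means compounds whose signal lies at least 3.5 SD above the mean of all wells on their plate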
Large screens that a line does not name were inactive; ! = not confirmed by another sample.

O=C1CCCC2=C1C(c1ccc(Br)cc1)c1c([nH]c(=S)[nH]c1=O)N2 (stereo not given)	none (no result: RAD52 anneal inh)
CS(=O)(=O)N1C[C@H](O)COC[C@@H]2O[C@H](CC(=O)NCc3ccc(-c4ccccc4)cc3)CC[C@H]21	RAD52 anneal inh 58 (no result: UBC13 polyUb, DNA FID counter, PREPL inhibitor, beta cell repl)
C[C@H]1CN([C@@H](C)CO)C(=O)Cc2cc(NC(=O)Nc3cccc4ccccc34)ccc2O[C@@H]1CN(C)Cc1ccc(Cl)c(Cl)c1	none (no result: UBC13 polyUb, DNA FID counter, PREPL inhibitor, beta cell repl)
COc1ccc(F)c(CN2CCC(CO)(Cc3cccc(C(F)(F)F)c3)CC2)c1	DNA FID counter 39.4
CCc1nc(N2[C@H](CO)[C@H](c3ccccc3-c3ccc(F)cc3)[C@@H]2C#N)sc1C	RAD52 anneal inh 60.3 (no result: UBC13 polyUb, RAD54 branch, DNA FID counter, PREPL inhibitor, beta cell repl)
O=C(C[C@H]1CC[C@@H](NC(=O)CC2CC2)[C@@H](CO)O1)NCc1ccc(Cl)cc1	none (no result: UBC13 polyUb, DNA FID counter, PREPL inhibitor, beta cell repl)
CCO[C@@H]1OC(C(=O)N2CCN(Cc3ccc4c(c3)OCO4)CC2)=C[C@H](c2ccccc2)[C@H]1CCCO	none (no result: UBC13 polyUb, DNA FID counter, PREPL inhibitor, beta cell repl)
Cc1ccc(S(=O)(=O)NC[C@H]2CC[C@H]3[C@H](CN3Cc3ccccc3C(=O)O)O2)cc1	none (no result: UBC13 polyUb, RAD54 branch, DNA FID counter, PREPL inhibitor, beta cell repl)
Oc1c(C=Nc2cccc3cccnc23)sc2ccccc12	PREPL inhibitor 44.9 (no result: RAD52 anneal inh, RAD54 branch)
CCS(=O)(=O)N1CCCCN2[C@H](C1)[C@@H](c1ccc(-c3ccccc3C)cc1)[C@@H]2CO	none (no result: UBC13 polyUb, DNA FID counter, PREPL inhibitor, beta cell repl)
CCOC(=O)CCc1nc2ccccc2[nH]1	none
COc1ccc(CN(C)C[C@@H]2OCCCC[C@@H](C)Oc3ccc(NC(=O)Nc4ccc5c(c4)OCO5)cc3C(=O)N([C@H](C)CO)C[C@H]2C)cc1	RAD52 anneal inh 55 (no result: UBC13 polyUb, DNA FID counter, PREPL inhibitor, beta cell repl)
COc1ccc(CCNCC(O)COc2ccc(OC)cc2C(C)(C)C)cc1 (stereo not given)	DNA FID counter 43.1
CC(C)Cc1ccc(C(C)C(N)=NCCc2ccccc2)cc1 (stereo not given)	DNA FID counter 39.0 (no result: PREPL inhibitor)
Cc1cccc(-c2ccc([C@H]3[C@@H](CO)N4CCCCN(S(=O)(=O)c5cccs5)C[C@@H]34)cc2)c1	none (no result: UBC13 polyUb, DNA FID counter, PREPL inhibitor, beta cell repl)
CCC1(CC)Cc2ccccc2-c2nc(NN)[nH]c(=O)c21	none
C/C=C/c1ccccc1[C@H]1[C@@H](C#N)N(c2ncc(CC)s2)[C@@H]1CO	RAD52 anneal inh 64.6 (no result: UBC13 polyUb, RAD54 branch, DNA FID counter, PREPL inhibitor, beta cell repl)
CCO[C@H]1OC(C(=O)N2CCOCC2)=C[C@@H](C2CCCCC2)[C@@H]1CCCO	none (no result: UBC13 polyUb, DNA FID counter, PREPL inhibitor, beta cell repl)
CC(=O)Nc1ccc(NC(=O)c2ccc(NC(=O)c3ccccc3)cc2)cc1	none
N#Cc1ccc(-c2ccc(C3[C@@H]4CN(C(=O)Nc5ccc(C(F)(F)F)cc5)C[C@H]3N4)cc2)cc1 (stereo not given in full)	RAD52 anneal inh 79.9! (no result: UBC13 polyUb, RAD54 branch, DNA FID counter, PREPL inhibitor, beta cell repl)
COc1ccc(-c2ccc(C3[C@@H]4CN(Cc5cccc(OC)c5)C[C@H]3N4)cc2)cc1 (stereo not given in full)	RAD52 anneal inh 66.9 (no result: UBC13 polyUb, RAD54 branch, DNA FID counter, PREPL inhibitor, beta cell repl)
CCC1CCCCN1CCCNC(=O)c1cn(CC)c2ccc(S(=O)(=O)N3CCc4ccccc4C3)cc2c1=O (stereo not given)	DNA FID counter 48.8
CC1(C)Cc2c(sc(NC(=O)c3ccc(C(=O)c4ccccc4)cc3)c2C#N)C(C)(C)N1	DNA FID counter 37.7
C[n+]1c2n(c3ccccc31)N=C(c1ccc(-c3ccccc3)cc1)CS2	RAD52 anneal inh 70.5 (no result: RAD54 branch)
CCOc1cc(CNC(C)(C)CO)cc(Br)c1OCc1ccc(Cl)cc1Cl	DNA FID counter 38 (no result: RAD52 anneal inh)
Cc1ccccc1-c1ccc([C@@H]2[C@@H](CO)N3CCCCN(S(=O)(=O)Cc4ccccc4)C[C@H]23)cc1	RAD52 anneal inh 62.8 (no result: UBC13 polyUb, DNA FID counter, PREPL inhibitor, beta cell repl)
O=C1c2ccccc2C(=O)c2c(Nc3ccc(CCO)cc3)ccc(O)c21	none
CO[C@H]1CN(C)C(=O)c2ccc(NC(C)=O)cc2OC[C@@H](C)N(C(=O)C2CCC2)C[C@H]1C	none (no result: UBC13 polyUb, DNA FID counter, PREPL inhibitor, beta cell repl)
COc1cc(CN2CCC(CO)(Cc3cccc(C(F)(F)F)c3)CC2)ccc1F	none (no result: RAD54 branch)
COc1ccc(NC(=O)Nc2ccc3c(c2)C(=O)N([C@H](C)CO)C[C@@H](C)[C@H](CN(C)Cc2ccccc2)OCCCC[C@H](C)O3)cc1	RAD52 anneal inh 59 (no result: UBC13 polyUb, DNA FID counter, PREPL inhibitor, beta cell repl)
Cc1ccc(N/C(=C\C(=O)c2ccccc2)C(=O)O)cc1	beta cell repl 7.1 (no result: RAD54 branch)
COc1ccc(CN(C)C[C@@H]2Oc3ccc(NC(=O)Nc4ccc(F)cc4)cc3C(=O)N([C@H](C)CO)C[C@H]2C)cc1	RAD54 branch 72 (no result: UBC13 polyUb, DNA FID counter, PREPL inhibitor, beta cell repl)
O=S(=O)(c1ccc(-c2ccccc2)cc1)N1[C@@H]2CNC[C@H]1C2c1ccc(-c2cccnc2)cc1 (stereo not given in full)	RAD52 anneal inh 66.4 (no result: UBC13 polyUb, RAD54 branch, DNA FID counter, PREPL inhibitor, beta cell repl)
CN(C)C(=O)[C@H]1[C@H](CO)[C@H]2Cn3c(ccc(-c4ccccc4F)c3=O)[C@@H]1N2C(=O)c1ccccc1	none (no result: UBC13 polyUb, DNA FID counter, PREPL inhibitor, beta cell repl)
O=C(C1=C[C@H](c2ccc(Br)cc2)C[C@H](OCCCCO)O1)N1CCN(Cc2ccc3c(c2)OCO3)CC1	none
COc1cc(CN2C[C@@H]3N[C@H](C2)C3c2ccc(-c3ccccc3C)cc2)cc(OC)c1 (stereo not given in full)	RAD52 anneal inh 63.8 (no result: UBC13 polyUb, RAD54 branch, DNA FID counter, PREPL inhibitor, beta cell repl)
COc1cc(CNCCc2ccccc2)cc(Br)c1OCC(=O)Nc1ccccc1C	DNA FID counter 43.8 (no result: RAD54 branch)
C/C=C/c1ccc2c(c1)O[C@@H](CN(C)Cc1cncnc1)[C@H](C)CN([C@@H](C)CO)S2(=O)=O	none (no result: UBC13 polyUb, DNA FID counter, PREPL inhibitor, beta cell repl)

Compound activity as filed in PubChem.
